The values below come from PubChem BioAssay (EPA / NIEHS).

The source made the active and inactive calls. Rule for the calls: active = hit-call score of the fitted dose curve at least 0.9, where 1 is the maximum; inactive = score below 0.9.

The nature of test [1]: BSK_hDFCGF_SRB: Viability Assessment in the BioMAP Diversity Plus: hDFCGF Assay (AID 2283061).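 Note: cells exposed to compound for 24 h before the read.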 Particulars: primary human foreskin fibroblasts. The gist of the method:
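Human foreskin primary fibroblasts were treated with compound and assessed 24 h after dosing. Total protein was measured by sulforhodamine B staining (0.1% SRB after 10% TCA fixation, 560 nm read) as a cytotoxicity marker, with bidirectional fitting against DMSO baseline.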

Read-out in test [2]: TIMP metallopeptidase inhibitor 1 (TIMP1), TIMP1 (gene 7076)
The test can be described thus: BSK_hDFCGF_TIMP1: BioMAP Diversity Plus: hDFCGF Assay for TIMP metallopeptidase inhibitor 1 (TIMP1) Biomarker Activity (AID 2283062). Particulars: primary human foreskin fibroblasts; actives raise or lower the signal. The gist of the method:
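Primary human foreskin fibroblasts in the hDFCGF system were dosed with compound for 24 h, then TIMP-1 was measured by ELISA. Activity was fitted bidirectionally relative to DMSO control; parallel SRB staining assessed cytotoxicity.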

Read-out in test [3]: Monokine induced gamma interferon (MIG), CXCL9 (gene 4283)
The test can be described thus: BSK_hDFCGF_MIG: BioMAP Diversity Plus: hDFCGF Assay for Monokine induced gamma interferon (MIG) Biomarker Activity (AID 2283063). Conditions: primary human foreskin fibroblasts; actives raise or lower the signal. The gist of the method:
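ELISA read-out of MIG from primary human dermal fibroblasts 24 h post-dosing. Gain or loss of signal fitted bidirectionally, DMSO as baseline.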

Read-out in test [4]: Matrix Metallopeptidase 1 (MMP1), MMP1 (gene 4312)
The test can be described thus: BSK_hDFCGF_MMP1: BioMAP Diversity Plus: hDFCGF Assay for Matrix Metallopeptidase 1 (MMP1) Biomarker Activity (AID 2283064). Particulars: primary human foreskin fibroblasts; actives raise or lower the signal. Summed up:
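hDFCGF primary fibroblasts (human foreskin); chemical added; 24 h; MMP1 by ELISA; bidirectional fit vs DMSO.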

Read-out in test [5]: Plasminogen activator inhibitor-1 (PAI1), SERPINE1 (gene 5054)
As to the kind of experiment: BSK_hDFCGF_PAI1: BioMAP Diversity Plus: hDFCGF Assay for Plasminogen activator inhibitor-1 (PAI1) Biomarker Activity (AID 2283066). Particulars: primary human foreskin fibroblasts; actives raise or lower the signal. Summed up:
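Primary dermal fibroblasts (human foreskin), hDFCGF system; compound 24 h; PAI-1 by ELISA; bidirectional fit vs DMSO control.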

Read-out in test [6]: Intercellular Adhesion Molecule 1 (ICAM1), ICAM1 (gene 3383)
The test can be described thus: BSK_KF3CT_ICAM1: BioMAP Diversity Plus: KF3CT Assay for Intercellular Adhesion Molecule 1 (ICAM1) Biomarker Activity (AID 2283067). Particulars: primary human keratinocytes with fibroblasts; actives raise or lower the signal. Summed up:
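Human keratinocyte plus foreskin fibroblast primary co-culture was exposed to chemical for 24 h. ICAM-1 was then quantified by ELISA, and the data were fit bidirectionally against DMSO as the negative control and baseline.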

Read-out in test [7]: Interferon-gamma inducible Protein 10 (IP10), CXCL10 (gene 3627)
The test can be described thus: BSK_KF3CT_IP10: BioMAP Diversity Plus: KF3CT Assay for Interferon-gamma inducible Protein 10 (IP10) Biomarker Activity (AID 2283068). Particulars: primary human keratinocytes with fibroblasts; actives raise or lower the signal. Summed up: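 Human keratinocyte plus foreskin fibroblast primary co-culture exposed to test chemical for 24 h; IP-10 measured by ELISA. Concentration-response fitted bidirectionally against DMSO control as baseline.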

Test [8] can be described thus: BSK_KF3CT_SRB: Viability Assessment in the BioMAP Diversity Plus: KF3CT Assay (AID 2283069).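 Note: fitted for both signal gain and loss against DMSO baseline.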 Particulars: primary human keratinocytes with fibroblasts. The gist of the method: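 Keratinocytes co-cultured with foreskin fibroblasts (human primary); chemical added, 24 h; fix 10% TCA, stain 0.1% SRB, A560. Bidirectional fit vs DMSO.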
Read-out in test [9]: Interleukin-1 alpha (IL1a), IL1A (gene 3552)
As to the kind of experiment: BSK_KF3CT_IL1a: BioMAP Diversity Plus: KF3CT Assay for Interleukin-1 alpha (IL1a) Biomarker Activity (AID 2283070). Conditions: primary human keratinocytes with fibroblasts; actives raise or lower the signal. The gist of the method:
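Chemicals were dosed onto co-cultured human keratinocytes and foreskin fibroblasts, IL-1a was quantified by ELISA at 24 h, and activity was fitted in both directions relative to DMSO controls.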

Read-out in test [10]: TIMP metallopeptidase inhibitor 2 (TIMP2), TIMP2 (gene 7077)
The test can be described thus: BSK_KF3CT_TIMP2: BioMAP Diversity Plus: KF3CT Assay for TIMP metallopeptidase inhibitor 2 (TIMP2) Biomarker Activity (AID 2283071). Particulars: primary human keratinocytes with fibroblasts; actives raise or lower the signal. Summed up:
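Cells: human keratinocytes co-cultured with foreskin fibroblasts. Treat with chemical, 24 h. Measure TIMP-2 by ELISA; fit curves bidirectionally vs DMSO baseline.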

Read-out in test [11]: Transforming growth factor beta 1 (TGFb1), TGFB1 (gene 7040)
The test can be described thus: BSK_KF3CT_TGFb1: BioMAP Diversity Plus: KF3CT Assay for Transforming growth factor beta 1 (TGFb1) Biomarker Activity (AID 2283072). Particulars: primary human keratinocytes with fibroblasts; actives raise or lower the signal. Summed up: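 Primary human skin cells (keratinocytes, foreskin fibroblasts) were co-cultured, exposed to test chemical and sampled at 24 h. TGF-b1 levels were measured by ELISA and fitted bidirectionally relative to DMSO.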

Read-out in test [12]: C-C motif chemokine 2 (Homo sapiens) (UniProt P13500)
The test can be described thus: BSK_KF3CT_MCP1: BioMAP Diversity Plus: KF3CT Assay for Monocyte Chemoattractant Protein 1 (MCP1/CCL2) Biomarker Activity (AID 2283073). Conditions: primary human keratinocytes with fibroblasts; actives raise or lower the signal. The gist of the method:
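Human keratinocyte plus foreskin fibroblast primary co-culture exposed to chemical for 24 h. MCP-1 levels measured by ELISA. Bidirectional curve fitting relative to DMSO negative control as baseline.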

Read-out in test [13]: Matrix Metallopeptidase 9 (MMP9), MMP9 (gene 4318)
As to the kind of experiment: BSK_KF3CT_MMP9: BioMAP Diversity Plus: KF3CT Assay for Matrix Metallopeptidase 9 (MMP9) Biomarker Activity (AID 2283074).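 For AC50: MMP9 protein level quantified by ELISA in the co-culture.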 Particulars: primary human keratinocytes with fibroblasts; actives raise or lower the signal. The gist of the method: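 Human keratinocyte/foreskin fibroblast co-culture; compound added; 24 h; MMP-9 by ELISA; bidirectional fit vs DMSO baseline.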

Read-out in test [14]: urokinase plasminogen activator (uPA), PLAU (gene 5328)
The test can be described thus: BSK_KF3CT_uPA: BioMAP Diversity Plus: KF3CT Assay for urokinase plasminogen activator (uPA) Biomarker Activity (AID 2283075). Particulars: primary human keratinocytes with fibroblasts; actives raise or lower the signal. Summed up:
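ELISA readout of uPA, analyzed for signal gain or loss relative to DMSO, from a human primary keratinocyte–foreskin fibroblast co-culture measured 24 h after chemical treatment.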

Read-out in a further test: CD40, CD40 (gene 958)
As to the kind of experiment: BSK_LPS_CD40: BioMAP Diversity Plus: LPS Assay for CD40 Biomarker Activity (AID 2283076). Conditions: primary human HUVEC with PBMC; actives raise or lower the signal. The gist of the method: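 Primary human umbilical vein endothelial cells co-cultured with peripheral blood mononuclear cells, LPS-stimulated, were dosed with chemical and read 24 h later. CD40 levels were measured by ELISA and fitted bidirectionally against DMSO as negative control and baseline.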

Read-out in test [15]: E-selectin (Homo sapiens) (UniProt P16581)
The test can be described thus: BSK_LPS_Eselectin: BioMAP Diversity Plus: LPS Assay for Eselectin Biomarker Activity (AID 2283077). Particulars: primary human HUVEC with PBMC; actives raise or lower the signal. The gist of the method: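 Human umbilical vein endothelial cells co-cultured with peripheral blood mononuclear cells under LPS stimulation; E-selectin measured by ELISA 24 h after chemical dosing. Activity fitted bidirectionally against DMSO as negative control and baseline.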

Read-out in test [16]: Interleukin-8 (IL8), CXCL8 (gene 3576)
The test can be described thus: BSK_LPS_IL8: BioMAP Diversity Plus: LPS Assay for Interleukin-8 (IL8) Biomarker Activity (AID 2283078). Conditions: primary human HUVEC with PBMC; actives raise or lower the signal. The gist of the method: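 Human umbilical vein endothelial cells co-cultured with PBMC were stimulated with LPS; IL-8 levels were measured by ELISA 24 h after chemical dosing. Activity was fitted bidirectionally against DMSO as negative control and baseline.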

Test [17] can be described thus: BSK_LPS_SRB: Viability Assessment in the BioMAP Diversity Plus: LPS Assay (AID 2283079).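 Note: total protein by sulforhodamine B absorbance as a cytotoxicity measure; measured one day after compound addition; fitted in both directions against DMSO so loss or gain of signal counts.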 Particulars: primary human HUVEC with PBMC. The gist of the method: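 Human umbilical vein endothelial cells co-cultured with PBMC (LPS system) were dosed for 24 h. Total protein was stained with 0.1% sulforhodamine B after 10% TCA fixation, read at 560 nm, and fitted bidirectionally against DMSO baseline.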

Read-out in test [18]: Interleukin-1 alpha (IL1a), IL1A (gene 3552)
The test can be described thus: BSK_LPS_IL1a: BioMAP Diversity Plus: LPS Assay for Interleukin-1 alpha (IL1a) Biomarker Activity (AID 2283080). Conditions: primary human HUVEC with PBMC; actives raise or lower the signal. Summed up: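 Human umbilical vein endothelial cells co-cultured with peripheral blood mononuclear cells were LPS-stimulated and exposed to test chemicals for 24 h. IL-1 alpha was quantified by ELISA, with bidirectional curve fitting against DMSO as the negative control and baseline.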

Chain of E-selectin (Homo sapiens) (P16581 whole entry, looked up): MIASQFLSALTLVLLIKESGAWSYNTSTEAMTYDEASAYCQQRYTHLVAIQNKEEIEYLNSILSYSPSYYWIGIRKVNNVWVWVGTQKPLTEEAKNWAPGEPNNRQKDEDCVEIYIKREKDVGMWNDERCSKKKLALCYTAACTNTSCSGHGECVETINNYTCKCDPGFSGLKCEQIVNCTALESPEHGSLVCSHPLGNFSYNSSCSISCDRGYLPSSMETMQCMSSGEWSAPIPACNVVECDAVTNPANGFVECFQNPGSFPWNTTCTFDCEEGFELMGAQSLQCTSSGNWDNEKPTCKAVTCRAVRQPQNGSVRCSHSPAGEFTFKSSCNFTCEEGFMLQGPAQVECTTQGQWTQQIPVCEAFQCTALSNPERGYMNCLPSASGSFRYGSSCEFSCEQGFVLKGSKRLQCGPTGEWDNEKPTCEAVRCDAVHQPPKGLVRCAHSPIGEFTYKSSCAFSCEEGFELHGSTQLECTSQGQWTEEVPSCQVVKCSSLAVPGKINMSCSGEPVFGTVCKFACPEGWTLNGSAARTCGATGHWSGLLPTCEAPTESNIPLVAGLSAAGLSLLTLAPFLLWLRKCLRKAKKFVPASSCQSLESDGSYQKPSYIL

In the case of `C[C@]12CCC(=O)C=C1CC[C@@H]1[C@@H]2CC[C@@]2(C)[C@H]1CC[C@]2(C)O`, the result in test [1], in [2], in test [3], in test [4], in test [5] and in [6] was inactive. In addition, the outcome in [7], in [8], in test [9], in [10], in test [11] and in [12] was inactive. For the same compound, the outcome in test [13] is “inactive”; in test [14], “inactive”; in the test with CD40, CD40 (gene 958), “inactive”; in test [15], “inactive”; in test [16], “inactive”; in test [17] it was “inactive”. Besides, the outcome in test [18] was inactive.
In the case of `O=C(O)C(F)(F)C(F)(F)C(F)(F)C(F)(F)C(F)(F)F`, the outcome in [1], in test [2], in test [3], in test [4], in [5] and in test [6] was inactive. Further, the outcome in [7], in test [8], in test [9], in [10], in test [11] and in test [13] was inactive. Besides, the outcome in [14] is “inactive”; with CD40, CD40 (gene 958), “inactive”; in test [15], “inactive”; in [16], “inactive”; in test [17], “inactive”; in test [18], “inactive”.
Take `Nn1cnnc1`: the outcome in test [1], in test [2], in test [3], in [4], in [5] and in test [6] was inactive. The outcome in test [7], in [8], in test [9], in test [10], in test [11] and in test [13] was inactive. For the same compound, the outcome in test [14] was “inactive”; with CD40, CD40 (gene 958), “inactive”; in test [15], “inactive”; in test [16], “inactive”; in test [17] it was “inactive”; in test [18], “inactive”.
In the case of `CCC(C)(c1ccc(O)cc1)c1ccc(O)cc1`, the AC50 in [1] is 27.7 µM (active); with CD40, CD40 (gene 958), 20 µM (active); in [17], 20 µM (active). Also, the outcome in test [2], in [3], in test [4], in test [5], in test [6] and in [7] was inactive. Besides, the result in test [8], in test [9], in [10], in test [11], in test [13] and in test [14] was inactive. The result in [15], in test [16] and in test [18] was inactive.
As for `CCCCCCCCCc1ccc(O)cc1`, the AC50 is 15.4 µM (active) in [1]; 16.9 µM (active) in test [2]; 14.9 µM (active) in test [3]; 15.4 µM (active) in [4]; 15.5 µM (active) in test [5]; 15.1 µM (active) in test [6]. The AC50 in test [7] is 13.4 µM (active); in test [8] it was 14.6 µM (active); in [9] it was 15.6 µM (active); in test [10], 14.6 µM (active); in test [11], 13.5 µM (active); in test [13], 13.2 µM (active). Further, the AC50 in [14] was 17.2 µM (active); with CD40, CD40 (gene 958), 22.6 µM (active); in [15] it was 29.9 µM (active); in test [16], 27.6 µM (active); in [17], 23.1 µM (active); in [18], 22 µM (active).
On to `O=NN(c1ccccc1)c1ccccc1`, for which the result in test [1], in test [2], in [3], in [4], in test [5] and in test [6] was inactive. Further, the outcome in test [7], in test [8], in test [9], in [10], in test [11] and in [13] was inactive. Also, the outcome in test [14] was “inactive”; in the test with CD40, CD40 (gene 958) it was “inactive”; in test [15], “inactive”; in [16], “inactive”; in test [17] it was “inactive”; in [18], “inactive”.
